Screening data from PubChem.
esBAF inh – inhibitors of esBAF chromatin remodeling in mouse ES cells | Bmi1-luciferase knock-in reporter, 24 h; 100% = twice the neutral-well signal | reporter increase, % at 12.5 µM | hit rate 2% among 350,000 | AID 602393; in the data active = activation above about 40%;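 also: a rise in the Bmi1 reporter signal indicates esBAF inhibition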
697 NFkB inh – inhibitors of the PMA/ionomycin-induced NF-kB reporter in 697 B cells. hit rate 0.33% among 330,000. 697 B-cell NF-kB luciferase reporter, 16 h. AID 435022. inhibition, % at 4 µM; in the data active = inhibition above about 35%
Jurkat NFkB inh – lowers PMA/ionomycin-induced NF-kB signal in Jurkat cells. AID 435003. PMA/ionomycin-induced NF-kB luciferase reporter, luminescence. inhibition, % at 4 µM. hit rate 0.53% among 330,000; in the data active = inhibition above about 50%
Gli-Sufu block – blocks Gli-Sufu signaling in a luciferase reporter. Sufu-KO-LIGHT fibroblasts, Gli luciferase reporter luminescence. inhibition, % at 5 µM. hit rate 0.74% among 340,000. AID 588413;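 active = inhibition above about 55%, limit read from the data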
SMARCA2 activ – increases SMARCA2 function in MMTV reporter cells. activation, % at 9.1 µM. MG213 cells, MMTV-luciferase reporter, dexamethasone, overnight. hit rate 1% among 370,000. AID 652017; in the data active = activation above about 7.8%
Gli-Sufu confirm – Gli-SUFU antagonism confirmation, single concentration; hit rate 40% among 2,500; inhibition, % at 5 µM; Sufu-KO-LIGHT cells, Gli luciferase reporter, luminescence; shares compounds with Gli-Sufu block;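 active = mean inhibition at 5 µM reaching about 45%, limit read from the data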
Gli cytotox – cytotoxic in Gli-SUFU antagonist counter-screen | cytotoxicity, % at 5 µM | Sufu-KO-LIGHT cells cytotoxicity, ATP luminescence | hit rate 32% among 2,500 | AID 651994 | shares compounds with Gli-Sufu block;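 active = mean cytotoxicity at 5 µM above about 25%, limit read from the data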;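 also: cells exposed to compound overnight for roughly 16 to 18 hours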
Wnt3a cs – inhibits Wnt3a reporter, counter-screen for Gli-SUFU antagonists. shares compounds with Gli-Sufu block. Wnt-LIGHT cells, Wnt3a-driven luciferase reporter, luminescence. inhibition, % at 6.25 µM. hit rate 20% among 2,500. AID 651995;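 active = mean inhibition above about 25%, limit read from the data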
Large screens that a line does not name were inactive (follow-up assays come after a bar, where shown). An excerpt weighted towards active compounds, which were near 3.3% of everything screened.

CO[C@@H](CN(C)Cc1cc(F)ccc1F)[C@@H](C)CN([C@H](C)CO)S(=O)(=O)c1ccc(F)cc1	none (no result: 697 NFkB inh, Jurkat NFkB inh, Gli-Sufu block, SMARCA2 activ)
Cc1noc(C)c1S(=O)(=O)Nc1ccc2c(c1)CC(=O)N([C@H](C)CO)C[C@H](C)[C@H](CN(C)C(=O)NC(C)C)O2	none (no result: 697 NFkB inh, Jurkat NFkB inh, Gli-Sufu block, SMARCA2 activ)
CCCC#Cc1ccc2c(c1)O[C@H](CN(C)C(=O)c1ccccn1)[C@H](C)CN([C@@H](C)CO)S2(=O)=O	none (no result: 697 NFkB inh, Jurkat NFkB inh, Gli-Sufu block, SMARCA2 activ)
O=C(C[C@@H]1C[C@H]2c3cc(NC(=O)Nc4ccc(C(F)(F)F)cc4)ccc3O[C@H]2[C@@H](CO)O1)NCc1ccccn1	none (no result: 697 NFkB inh, Jurkat NFkB inh, Gli-Sufu block, SMARCA2 activ)
O=C(c1ccccc1SCc1ccccc1)N1CCOCC1	Gli-Sufu block 61.3 (no result: esBAF inh) | Gli-Sufu confirm inactive | Gli cytotox inactive | Wnt3a cs inactive
CCc1nc(C)cn1S(=O)(=O)c1cc(C)c(OC)cc1C	none
CC1CCN(C(=O)CSc2n[nH]c(-c3cccs3)n2)CC1	none
COc1ccc2cc3cc(C(=O)N4CCN(C5CCCCC5)CC4)oc3nc2c1	none (no result: SMARCA2 activ) | Gli-Sufu confirm inactive | Gli cytotox 36 | Wnt3a cs inactive
C/C(=N\O)C(C)(C)Nc1ccccc1F	Gli-Sufu block 96 | Gli-Sufu confirm inactive | Gli cytotox inactive | Wnt3a cs inactive
COc1ccc(S(=O)(=O)Cc2ccc(C(=O)NCC(OC)OC)o2)cc1	none | Gli-Sufu confirm inactive | Gli cytotox inactive | Wnt3a cs inactive
CCC(=O)N/N=C(\C)CC(=O)Nc1ccc2c(c1)OCCO2	none (no result: esBAF inh)
COc1ccc(S(=O)(=O)N[C@H]2CC[C@@H](CC(=O)O)O[C@H]2CO)cc1	none (no result: 697 NFkB inh, Jurkat NFkB inh, Gli-Sufu block, SMARCA2 activ)
O=C(COC(=O)c1ccc2ncsc2c1)Nc1cc(Cl)ccc1F	none
CCOCC(=O)Nc1cc([N+](=O)[O-])ccc1C	Gli-Sufu block 91.4 (no result: esBAF inh) | Gli-Sufu confirm inactive | Gli cytotox inactive | Wnt3a cs inactive
C[C@H]1CN([C@@H](C)CO)C(=O)Cc2cc(NC(=O)Nc3ccc4c(c3)OCO4)ccc2O[C@@H]1CN(C)CC1CCCCC1	none (no result: 697 NFkB inh, Jurkat NFkB inh, Gli-Sufu block, SMARCA2 activ)
CC(Oc1ccc(Br)cc1Br)C(=O)Nc1cccnc1 (configuration not stated)	none
O=C1C(Cc2cccc([N+](=O)[O-])c2)SC(=Nc2ccccc2)N1c1ccccc1 (configuration not stated)	Gli-Sufu block 62 (no result: esBAF inh) | Gli-Sufu confirm inactive | Gli cytotox inactive | Wnt3a cs inactive
C[C@@H](O)C#Cc1cnc2c(c1)C(=O)N([C@@H](C)CO)C[C@H](C)[C@@H](CN(C)Cc1cccc(C(=O)O)c1)O2	none (no result: 697 NFkB inh, Jurkat NFkB inh, Gli-Sufu block, SMARCA2 activ)
O=C1CN(C(=O)COC(=O)c2oc3ccccc3c2COc2ccccc2)c2ccccc2N1	none
CC(=O)N1CCN(C(=O)c2c(-c3ccccc3)noc2C)CC1	Gli-Sufu block 59 | Gli-Sufu confirm inactive | Gli cytotox inactive | Wnt3a cs inactive
CCOC(=O)C1CCCN(C(=O)CCn2nc(-c3ccccc3)ccc2=O)C1 (configuration not stated)	Gli-Sufu block 56 (no result: esBAF inh) | Gli-Sufu confirm inactive | Gli cytotox inactive | Wnt3a cs inactive
COC(=O)c1ccc(NC(=O)Cn2c(-c3nonc3N)nc3ccccc32)cc1	none (no result: esBAF inh)
O=C(NC1CC1)c1sc2cc(F)ccc2c1Cl	none
CCC(C(=O)NCCN1CCN(C)CC1)n1c(C)c2cnn(-c3ccccc3)c(=O)c2c1C (configuration not stated)	Gli-Sufu block 94 | Gli-Sufu confirm inactive | Gli cytotox inactive | Wnt3a cs inactive
CCOC(=O)CNC1CC(=O)N(c2ccc(Br)cc2)C1=O (configuration not stated)	Gli-Sufu block 77 | Gli-Sufu confirm inactive | Gli cytotox inactive | Wnt3a cs inactive
O=C(NCCCN1CCOCC1)c1ccc(S(=O)(=O)Nc2ccccc2F)cc1	Gli-Sufu block 90 | Gli-Sufu confirm inactive | Gli cytotox inactive | Wnt3a cs inactive
Cc1nc(C)c(C(=O)NCc2ccc(Cl)cc2)o1	none (no result: Gli-Sufu block, SMARCA2 activ)
Cc1nn(C)c(C(=O)NCc2ccc(Cl)cc2)c1Cl	Gli-Sufu block 63 (no result: esBAF inh) | Gli-Sufu confirm 53 | Gli cytotox 29 | Wnt3a cs inactive
C[C@@H]1CN([C@@H](C)CO)C(=O)c2cc(NS(=O)(=O)c3cn(C)cn3)ccc2O[C@@H](C)CCCCO[C@@H]1CN(C)C(=O)CCCN(C)C	none (no result: 697 NFkB inh, Jurkat NFkB inh, Gli-Sufu block, SMARCA2 activ)
C[C@@H]1CN([C@H](C)CO)C(=O)CCCn2nncc2CO[C@H]1CN(C)C(=O)Nc1ccccc1F	none (no result: 697 NFkB inh, Jurkat NFkB inh, Gli-Sufu block, SMARCA2 activ)
Cc1csc(SCc2nnc(-c3ccccc3Br)o2)n1	none
COc1ccc(NC(=O)N(C)C[C@@H]2Oc3c(NC(=O)c4ccc(-c5nccs5)cc4)cccc3C(=O)N([C@@H](C)CO)C[C@H]2C)cc1	none (no result: 697 NFkB inh, Jurkat NFkB inh, Gli-Sufu block, SMARCA2 activ)
Cc1nn(-c2ccc(NC(=O)c3ccncc3)cc2)c(C)c1Cl	Gli-Sufu block 56 | Gli-Sufu confirm 45 | Gli cytotox inactive | Wnt3a cs inactive
O=C(Cn1ccc(C(F)(F)F)n1)N/N=C/c1ccc2c(c1)OCO2	Gli-Sufu block 58 (no result: esBAF inh) | Gli-Sufu confirm inactive | Gli cytotox inactive | Wnt3a cs inactive
COc1cccc(CNC(=O)CCC2CCCN(C(=O)c3ccoc3)C2)c1 (configuration not stated)	none
CN1CCCN(C(=O)C2CCC(C(=O)N3CCCN(C)CC3)CC2)CC1 (configuration not stated)	none (no result: esBAF inh) | Gli-Sufu confirm inactive | Gli cytotox inactive | Wnt3a cs inactive
CO[C@H]1CN(C)C(=O)c2cc(NC(=O)c3ccccc3)ccc2OC[C@H](C)N(CC2CC2)C[C@@H]1C	none (no result: 697 NFkB inh, Jurkat NFkB inh, Gli-Sufu block, SMARCA2 activ)
Cc1ccc(-c2nc3ccccc3n2C)o1	none (no result: esBAF inh)
